This note sets out measurements from PubChem BioAssay AID777 (Sanford-Burnham Center for Chemical Genomics, 2007).

Molecules are shown by their SMILES. About 19,000 (20%) of roughly 96,000 compounds were called active.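 The calls were made as follows: active = blocking of liver enzyme CYP2C9 beyond about 50% at 5 µM (limit read from the data); inactive = the rest.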 Only a sample is shown.

Chain of Cytochrome P450 2C9 (Homo sapiens) (P11712 whole entry, looked up): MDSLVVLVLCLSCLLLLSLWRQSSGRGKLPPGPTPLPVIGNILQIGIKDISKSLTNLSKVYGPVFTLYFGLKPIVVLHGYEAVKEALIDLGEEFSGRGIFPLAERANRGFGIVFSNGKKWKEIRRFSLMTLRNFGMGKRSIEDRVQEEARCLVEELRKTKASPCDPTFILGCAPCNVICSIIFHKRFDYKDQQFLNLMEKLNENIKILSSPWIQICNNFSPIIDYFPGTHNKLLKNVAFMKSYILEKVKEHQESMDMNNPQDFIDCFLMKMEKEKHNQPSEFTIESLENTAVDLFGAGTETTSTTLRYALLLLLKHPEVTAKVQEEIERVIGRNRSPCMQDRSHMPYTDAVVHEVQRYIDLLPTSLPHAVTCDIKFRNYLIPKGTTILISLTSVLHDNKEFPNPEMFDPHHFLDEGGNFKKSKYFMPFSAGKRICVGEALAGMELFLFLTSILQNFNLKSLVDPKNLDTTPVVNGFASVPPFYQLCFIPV

The assay has as its target Cytochrome P450 2C9 (Homo sapiens) (UniProt P11712). The assay is described as follows: blockers of cytochrome P450 2C9 activity – biochemical, luminescence, ADME assay, primary screen (AID 777). The conditions noted are these: CYP2C9 Supersomes, luciferin-H conversion, at 5 µM, hits give high values.
With `CNC(=S)NNC(=O)c1sccc1OCc1ccccc1`, the inhibition was 12.2% (inactive).

Turning to `CCOc1ccccc1NC(=O)Nc1cc(OC)ccc1OC`, the inhibition was 4.9% (inactive). In the case of `CCC(=O)Nc1nc2ccccc2n1Cc1ccccc1C` it was -6.9% (inactive); in that of `CC(C)(C)c1cc(=O)n2c(nc3ccccc32)[nH]1`, 52% (active); in that of `Cc1ccc(C(C(=O)NC2CCCC2)N(Cc2ccco2)C(=O)CCC(=O)Nc2ccccn2)cc1` (configuration not stated), 28.7% (inactive).

Turning to `COc1ccc(CCN2CNc3c(c(=O)n(C)c(=O)n3C)C2)cc1OC`, the inhibition is -29.7% (inactive). For `CCN1C(=O)/C(=C\N2CCN(c3cccc(Cl)c3)CC2)SC1=S`, the inhibition is 4.9% (inactive). As for `O=C(Nc1ccc2sc3ccccc3c(=O)c2c1)c1ccccc1Cl`, the inhibition was -9% (inactive). Regarding `Cc1cc(=O)oc2cc(NC(=O)C3CC(=O)N(Cc4ccccc4)C3)ccc12` (configuration not stated), the inhibition is 10.4% (inactive). Regarding `CC(=O)NC(C)(C)C1CC=C(C)/C(=N\O)C1` (configuration not stated), the inhibition was -8.6% (inactive). Consider `CC1CN(c2nc(-c3ccccc3)nnc2-c2ccccc2)CC(C)O1` (configuration not stated), for which the inhibition was 14.1% (inactive). The result for `Cc1nnc(NC(=O)CSc2nc(C3CCCCC3)nc3ccccc23)s1` reads 20.1% (inactive). In the case of `COc1ccc(C(=O)NCCc2ccc(S(N)(=O)=O)cc2)cc1OC` it was -6.7% (inactive). For the compound `Cc1ccccc1NC(=O)NCc1ccco1`, the inhibition is -34.3% (inactive). For `CCC(=NC1CC(C)(C)NC(C)(C)C1)C1=C(O)CC(C)(C)CC1=O`, the inhibition is 13.4% (inactive). The result for `N#Cc1ccc(OCCN2C(=O)NC3(CCSC3)C2=O)cc1` (configuration not stated) reads -24.2% (inactive). With `COc1cc(C(=O)Nc2nccs2)cc(OC)c1OC`, the inhibition was 42% (inactive). In the case of `Nn1c(SCC(=O)NC(=O)NC2CCCC2)nnc1-c1ccccc1F` it was 44% (inactive). Regarding `Cc1ccc(CNC(=O)c2ccccc2CCc2ccccc2)cc1`, the inhibition is 29.1% (inactive). In the case of `O=c1cc(Cn2nnc(-c3ccc(Cl)cc3)n2)nc2sccn12` it was 63.5% (active); in that of `OC(COCCC12CC3CC(CC(C3)C1)C2)CN1CCCCC1` (configuration not stated), 3.4% (inactive); in that of `CN1C2CCC1/C(=C\c1ccccc1Cl)C(=O)/C2=C\c1ccccc1Cl`, -79.2% (inactive). In the case of `COC(=O)c1ccc(CSc2nncn2C)cc1` it was 21.6% (inactive); in that of `CC(=O)c1cc2c(cc1NC(=O)CN1CCCCCC1)OCO2`, 0.4% (inactive); in that of `CC1(C)Cc2cccc(OCC(=O)Nc3nccs3)c2O1`, 31% (inactive). In the case of `O=C(Nc1nnc(SCc2ccccc2)s1)c1ccco1` it was 6.2% (inactive); in that of `O=C(COc1cccc(-n2cnnn2)c1)NCCC1=CCCCC1`, 79.4% (active); in that of `CC(Sc1nncs1)C(=O)NCc1ccc2c(c1)OCO2` (configuration not stated), 29.7% (inactive). As for `O=C(Cc1ccc(-n2c(=O)[nH]c3ccccc3c2=O)cc1)N1CCN(c2cccc(Cl)c2)CC1`, the inhibition was 57.5% (active).

In the case of `COC(=O)C(C)N(C#N)c1nc(C)nc(C)n1` (configuration not stated), the inhibition was -136% (inactive). In the case of `Cc1c(CN2CCC(C)CC2)c(=O)n(-c2ccccc2)n1C`, the inhibition was -8% (inactive). For the compound `Cc1ccc(CNC(=O)C2CC(c3ccccc3[N+](=O)[O-])=NO2)o1` (configuration not stated), the inhibition was -18.8% (inactive). In the case of `O=C(CSc1nnc(Cc2ccccc2)n1-c1ccccc1)N1CCOCC1` it was 3.8% (inactive); in that of `COc1ccc(N2CCN(C(=O)CCc3nc(-c4ccc(C)cc4)no3)CC2)cc1`, 51.2% (active); in that of `CCCN(c1ccc(C(C)C)cc1)S(=O)(=O)c1c(C)[nH]c(=O)[nH]c1=O`, 21.6% (inactive). `Cc1onc(-c2ccccc2)c1C(=O)Nc1ccccc1C#N`: the inhibition was 62.8% (active). Take `COc1ccccc1OCc1nc2ccccc2s1`: the inhibition is 51.7% (active).

Take `C=CCn1c(N)c(S(=O)(=O)c2cccs2)c2nc3ccccc3nc21`: the inhibition is 86.3% (active).

With `COc1ccc(Cc2nnc(SCC(=O)c3cccc([N+](=O)[O-])c3)n2C)cc1`, the inhibition is 38.7% (inactive). Regarding `CCOC(=O)C1CCN(Cc2coc3ccc(Cl)cc3c2=O)CC1`, the inhibition was -49.2% (inactive).

For the compound `COc1cccc(-c2cnc(OC(C)(C)C)nc2OC(C)(C)C)c1`, the inhibition is 6.8% (inactive). In the case of `O=C(NCc1ccco1)c1cccn2c(=O)c3c4c(sc3nc12)CCCC4` it was 59.8% (active); in that of `CC(C)(C)n1c(=O)[nH]c2c(c1=O)CCC2`, -7.2% (inactive). The result for `CCc1ccc(Nc2ncc3c(n2)CC(c2ccco2)CC3=O)cc1` (configuration not stated) reads 8.9% (inactive); that for `CCOC(=O)N1CCN(CC(=O)c2ccc3c(c2)CCN3)CC1`, -1.9% (inactive). On to `O=C(CCS(=O)(=O)c1cccc2nonc12)NCCc1ccccc1Cl`, for which the inhibition was 37.9% (inactive). In the case of `CCOC(=O)c1cc(C)sc1NC(=O)C1CCC1` it was 42.3% (inactive); in that of `O=C1c2ccccc2C2=Nc3ccccc3SC(c3ccccc3F)C12` (configuration not stated), 8.8% (inactive). In the case of `Cc1c(C(=O)N2CCOCC2)[nH]c2ccc(OCc3ccccc3)cc12` it was 72.7% (active); in that of `CC1(C)CC(=O)C=C(NC2CC(C)(C)NC(C)(C)C2)C1`, 9.6% (inactive).

As to `COC(=O)c1ccc(C(=O)OC)c(NC(=S)N2CCCCC2)c1`, the inhibition was 14% (inactive).

On to `COc1ccc(C(=O)Nc2ccc(S(=O)(=O)Nc3onc(C)c3C)cc2)cc1OC`, for which the inhibition is 1.2% (inactive). The result for `Cc1ccc(-c2ccnc3nc(Sc4ncc(C(F)(F)F)cc4Cl)nn23)cc1` reads 9.8% (inactive); that for `O=C(N1CCOCC1)N1CCOCC1`, -8.2% (inactive). With `COc1nc(N=C(N)N)nc2c(C)cccc12`, the inhibition was -9.5% (inactive). In the case of `O=c1c2c(nc3n1CCCCC3)sc1c(O)cccc12` it was 70.6% (active).

Turning to `CCc1cccc(C)c1NC(=O)CSc1nnc(-c2ccco2)n1N`, the inhibition was 16.9% (inactive). For the compound `CN(C)C(CNC(=O)CCCOc1ccccc1)c1ccco1` (configuration not stated), the inhibition was 51.7% (active). As for `O=c1[nH]c(CCl)nc2cc(-c3ccc(Cl)cc3)sc12`, the inhibition was 17.9% (inactive). For `COc1cccc(-c2nn(C)c3sc(C(=O)N4CCN(c5ccccc5)CC4)cc23)c1`, the inhibition was 68.5% (active). In the case of `CCOC(=O)Cn1c(=O)oc2cc(S(=O)(=O)NCC3CCCO3)ccc21` (configuration not stated) it was 11.7% (inactive); in that of `CCOc1ccc(C(=O)NC2CCN(S(=O)(=O)CC)CC2)cc1`, 2.4% (inactive). The result for `COc1ccc(C(=O)Nc2nncs2)c(OC)c1` reads -1.4% (inactive); that for `O=C(CC1CCCCC1)Nc1c2c(nn1-c1ccc(F)cc1)CS(=O)(=O)C2`, -6.5% (inactive).

In the case of `COc1cc(-n2c(C)nc3cc(C(=O)NCc4ccco4)ccc32)cc(OC)c1OC`, the inhibition is 8.4% (inactive).

For `NC(=O)c1ncc(C(F)(F)F)cc1Oc1ccc(F)cc1`, the inhibition was 7.9% (inactive). In the case of `CCCCOCCCNC(=O)c1ccccc1OCC` it was -187% (inactive); in that of `O=C(Nc1nnc(SCc2ccc(Cl)cc2Cl)s1)C1COc2ccccc2O1` (configuration not stated), 67.2% (active).

As to `O=C(c1ccc2c(c1)OCCO2)C1CCN(S(=O)(=O)c2cccc(F)c2)CC1`, the inhibition was -18.3% (inactive). The result for `CCCSc1nc2c(c(=O)n(C)c(=O)n2C)n1Cc1ccc(C)cc1` reads 9.9% (inactive); that for `N#Cc1ccc(-c2ccc(F)cc2)nc1Sc1ccccc1`, 13.2% (inactive). The result for `CC1CCC(NS(=O)(=O)c2ccc3c(c2)n(C)c(=O)c(=O)n3C)CC1` (configuration not stated) reads 8.5% (inactive); that for `CC1=C(C(=O)Nc2ccccc2)C(c2cccs2)C(C#N)=C(SCC#N)N1` (configuration not stated), 87.5% (active); that for `Cc1ccc(N)cc1-n1c(C)ccc1C`, -1.6% (inactive). With `COc1cc(N2CCCC2)c(OC)cc1/C=C(/C#N)c1cccc(Br)c1`, the inhibition was 67.5% (active). In the case of `CCCCc1nnc(NC(=O)CS(=O)(=O)Cc2ccccc2)s1` it was 44.7% (inactive). In the case of `Cc1ccc(C(=O)NCC(=O)O)cc1S(=O)(=O)N1CCCCC1`, the inhibition was 3.8% (inactive).

Regarding `CSc1cc(C)n(-c2ccccc2C)c(=S)c1C(C)=O`, the inhibition is 14.1% (inactive). `COC(=O)Cc1c(C)c2ccc(OCC(=O)NCc3ccc4c(c3)OCO4)cc2oc1=O`: the inhibition is 36.1% (inactive).

As to `CCC(C(=O)NCc1ccc(OC)cc1)n1nc(C)n2c(cc3occc32)c1=O` (configuration not stated), the inhibition is 82.8% (active). In the case of `CC(C)c1nc(N2CCOCC2)c(C#N)c2c1COC(C)(C)C2` it was 61.7% (active).

Regarding `Cc1cc(Nc2ccccc2)n(CCC#N)n1`, the inhibition was -12.2% (inactive). The result for `CCCCC(=O)N/N=C(\C)CC(=O)Nc1cc(Cl)ccc1OC` reads -51.9% (inactive); that for `O=C(OCC#CCSc1nnc(-c2ccncc2)o1)c1sc2ccccc2c1Cl`, 30.1% (inactive); that for `CC(=O)C1C(c2cccc(Oc3ccccc3)c2)NC(=O)NC1(O)C(F)(F)F` (configuration not stated), 0.7% (inactive). `c1csc(-c2nc(-c3ccncc3)no2)c1`: the inhibition was 11.1% (inactive). In the case of `COc1ccc(OC)c(NC(=O)c2cnn(-c3ccccc3Cl)c2NC(=O)c2ccco2)c1` it was 24.5% (inactive). In the case of `CCOC(=O)Cc1csc(NC(=O)C(C)(C)C)n1` it was 30.2% (inactive); in that of `CC(C)(O)C#Cc1ccc(C(=O)N2CCC(C(N)=O)(N3CCCCC3)CC2)cc1`, 27.6% (inactive); in that of `CCOC(=O)N1CCN(C(=O)C2CC(c3ccc(F)cc3)=NO2)CC1` (configuration not stated), 8.8% (inactive).

On to `COc1ccc(C(=O)NCc2cn3ccccc3n2)cc1`, for which the inhibition was 2.4% (inactive). For the compound `O=C(O)c1ccc(F)c(S(=O)(=O)Nc2ccccc2)c1`, the inhibition was 17% (inactive). On to `CCn1cc(C(=O)NCc2ccc(OC)cc2OC)c(=O)c2ccc(C)nc21`, for which the inhibition was 15.3% (inactive).

Take `O=C(CSc1nc2ccccc2[nH]1)c1cccs1`: the inhibition is 29.8% (inactive). Consider `Cc1nnc(SCCCn2c(N3CCCCC3)nc3c2c(=O)[nH]c(=O)n3C)s1`, for which the inhibition is 59.5% (active). In the case of `Cc1ccc(S(=O)(=O)NCc2nc3ccccc3c(=O)n2N)cc1` it was -7.2% (inactive); in that of `CCC1(C)Cc2c(sc3[nH]c(=S)n(Cc4ccccc4)c(=O)c23)CO1` (configuration not stated), 34.5% (inactive).

As usually defined, the inhibition is the relative decrease from the control value, in per cent.
